# Experimental data taken from the supplement of paper PMC10477191.
# ± gives the standard deviation of the averaged measurements.
# Test system: Drosophila virilis antennal basiconic sensillum AB3
# Test: odor-evoked OSN spike response (post minus pre-stimulus); higher = stronger neuronal excitation
# Conditions: odor dilution: 10^-4
# Description: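 Single sensillum recordings from antennal basiconic sensilla of D. virilis. A 500 ms pulse of odorant (10^-4 in mineral oil or DMSO) was delivered; the response is the change in spike frequency between the 1 s pre- and post-stimulus windows (spikes/s).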
row,Compound,odor-evoked OSN spike response
1,CC(C)=O [acetone],92.2 ± 20 spikes/s
